Reference: PubChem BioAssay (EPA / NIEHS)
Inconclusive results are not listed. Active and inactive are the calls of the source. The calls were made as follows, unless noted: active = hit-call score of the fitted dose curve at least 0.9, where 1 is the maximum; inactive = score below 0.9.

What was measured:
[1] = molecular target: Aryl hydrocarbon receptor (Homo sapiens) (UniProt P35869); test: ATG_Ahr_CIS: Attagene CIS-FACTORIAL HepG2 Assay for human Aryl Hydrocarbon Receptor (Ahr) (AID 2282930); details: HepG2 AhR cis-factorial reporter transcription; actives raise or lower the signal
Sequence of Aryl hydrocarbon receptor (Homo sapiens) (P35869 whole entry, looked up): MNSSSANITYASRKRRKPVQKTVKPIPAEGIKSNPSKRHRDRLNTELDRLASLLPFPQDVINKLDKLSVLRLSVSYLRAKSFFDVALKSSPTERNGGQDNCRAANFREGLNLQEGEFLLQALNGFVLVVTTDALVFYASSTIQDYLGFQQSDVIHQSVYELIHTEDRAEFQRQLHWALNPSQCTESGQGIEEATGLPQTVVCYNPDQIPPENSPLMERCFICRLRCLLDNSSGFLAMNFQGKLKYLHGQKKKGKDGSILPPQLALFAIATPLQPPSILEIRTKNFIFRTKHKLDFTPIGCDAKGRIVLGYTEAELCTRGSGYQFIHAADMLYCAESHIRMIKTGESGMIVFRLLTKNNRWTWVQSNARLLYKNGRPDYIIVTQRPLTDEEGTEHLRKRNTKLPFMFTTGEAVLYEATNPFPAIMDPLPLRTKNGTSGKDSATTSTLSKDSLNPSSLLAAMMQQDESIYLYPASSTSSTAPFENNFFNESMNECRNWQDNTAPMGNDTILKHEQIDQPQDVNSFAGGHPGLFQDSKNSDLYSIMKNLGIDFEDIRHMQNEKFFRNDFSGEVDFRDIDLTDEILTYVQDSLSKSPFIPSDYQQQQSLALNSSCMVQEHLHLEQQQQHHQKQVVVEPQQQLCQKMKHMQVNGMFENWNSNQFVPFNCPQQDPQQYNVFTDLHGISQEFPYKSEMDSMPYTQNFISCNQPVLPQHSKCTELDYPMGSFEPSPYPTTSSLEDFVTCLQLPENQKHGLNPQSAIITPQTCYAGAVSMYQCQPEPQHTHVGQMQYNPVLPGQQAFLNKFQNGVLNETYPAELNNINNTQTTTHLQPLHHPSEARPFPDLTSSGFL
Summary of the method: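 Transient MRTU transfection of HepG2 → 24 h compound exposure → total RNA, oligo(dT) RT → PCR, 6-FAM extension, HpaI cut → CE fluorescence. DMSO = baseline; bidirectional curve fit.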

[2] = ATG_PBREM_CIS: Attagene CIS-FACTORIAL HepG2 Assay for human Phenobarbital-responsive Enhancer Module (PBREM) (AID 2282955); details: HepG2 PBREM cis-reporter, Attagene multiplexed transcription; actives raise or lower the signal
Summary of the method: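 Transfected liver-derived HepG2 cells exposed 24 h; PBREM reporter transcript quantified via RT-PCR and capillary electrophoresis, with activity in either direction referenced to DMSO.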

[3] = ATG_PPRE_CIS: Attagene CIS-FACTORIAL HepG2 Assay for human Peroxisome Proliferator-activated Response Element (PPRE) (AID 2282958); details: HepG2 PPRE cis-element reporter, Attagene transcription factor profiling; actives raise or lower the signal
Summary of the method: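 Measured endpoint: PPRE-controlled reporter mRNA, detected by RT-PCR and capillary electrophoresis fluorescence, from transiently transfected HepG2 cells 24 h after dosing. Curves fitted in both directions using DMSO baseline.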

[4] = ATG_SREBP_CIS: Attagene CIS-FACTORIAL HepG2 Assay for human Sterol Regulatory Element Binding (SREBP) (AID 2282962); details: HepG2 Attagene cis-factorial SREBP reporter, mRNA; actives raise or lower the signal
Summary of the method: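 In this cis-format assay, HepG2 liver cells express reporters controlled by promoter elements responsive to native transcription factors. Exposure lasts 24 h; reporter mRNA fluorescence from capillary electrophoresis gives the signal, fitted bidirectionally against DMSO.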

[5] = ATG_M_19_TRANS: Attagene TRANS-FACTORIAL HepG2 Assay for M19 Transcription Factor (Internal Marker) (AID 2282974; active = hit-call score of the fitted dose curve at least 0.9, where 1 is the maximum); details: HepG2 Attagene TRANS-FACTORIAL M19 internal marker reporter
Summary of the method: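 Using RT-PCR and capillary electrophoresis, reporter mRNA from transiently transfected human HepG2 cells was quantified following 24 h exposure; activity was fitted in the positive direction against DMSO.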

[6] = ATG_GAL4_TRANS: Attagene TRANS-FACTORIAL HepG2 Assay for GAL4 (Internal Marker) (AID 2282976; active = hit-call score of the fitted dose curve at least 0.9, where 1 is the maximum); details: HepG2 Attagene TRANS GAL4 internal marker reporter
Summary of the method: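 First, HepG2 cells were transfected with reporter units under GAL4-UAS control. Next, they were treated with chemical for 24 h. Finally, RNA was reverse-transcribed, PCR-amplified, FAM-labelled and resolved by capillary electrophoresis, with induction scored against DMSO.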

[7] = molecular target: Nuclear receptor subfamily 4 group A member 2 (Homo sapiens) (UniProt P43354); test: ATG_NURR1_TRANS: Attagene TRANS-FACTORIAL HepG2 Assay for human Nuclear Receptor Related Protein 1 (NURR1) (AID 2282985; active = hit-call score of the fitted dose curve at least 0.9, where 1 is the maximum); details: HepG2 Attagene TRANS reporter, mRNA readout
Sequence of Nuclear receptor subfamily 4 group A member 2 (Homo sapiens) (P43354 whole entry, looked up, the tested form may be a part): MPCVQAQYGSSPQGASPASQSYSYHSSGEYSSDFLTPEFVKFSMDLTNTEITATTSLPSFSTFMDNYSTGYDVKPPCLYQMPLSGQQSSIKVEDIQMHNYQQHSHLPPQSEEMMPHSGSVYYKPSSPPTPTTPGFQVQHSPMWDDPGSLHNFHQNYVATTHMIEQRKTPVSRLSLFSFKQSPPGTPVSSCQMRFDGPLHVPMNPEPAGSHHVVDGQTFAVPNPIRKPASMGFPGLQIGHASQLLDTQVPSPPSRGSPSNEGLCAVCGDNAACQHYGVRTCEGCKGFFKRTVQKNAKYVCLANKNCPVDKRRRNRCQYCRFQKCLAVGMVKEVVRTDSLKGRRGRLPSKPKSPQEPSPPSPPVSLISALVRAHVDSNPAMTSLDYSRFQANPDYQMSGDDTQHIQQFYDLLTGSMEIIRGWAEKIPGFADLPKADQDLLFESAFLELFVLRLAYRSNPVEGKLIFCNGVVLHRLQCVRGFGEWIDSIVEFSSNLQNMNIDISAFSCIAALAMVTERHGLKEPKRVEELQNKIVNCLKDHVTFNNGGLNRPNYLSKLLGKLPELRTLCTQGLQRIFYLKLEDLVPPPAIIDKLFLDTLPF
Summary of the method: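 Measures transcriptional activation by an exogenous NR-Gal4 chimera in transfected HepG2 liver cells. After 24 h, reporter RNA is reverse-transcribed, amplified and resolved by capillary electrophoresis; DMSO defines baseline.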

[8] = molecular target: Myc proto-oncogene protein (Homo sapiens) (UniProt P01106); test: ATG_Myc_CIS: Attagene CIS-FACTORIAL HepG2 Assay for human Myelocytomatosis (Myc) Proto-Oncogene Transcription Factor (AID 2282990); details: HepG2, Attagene cis-reporter transcription factor activity; actives raise or lower the signal
Sequence of Myc proto-oncogene protein (Homo sapiens) (P01106 whole entry, looked up): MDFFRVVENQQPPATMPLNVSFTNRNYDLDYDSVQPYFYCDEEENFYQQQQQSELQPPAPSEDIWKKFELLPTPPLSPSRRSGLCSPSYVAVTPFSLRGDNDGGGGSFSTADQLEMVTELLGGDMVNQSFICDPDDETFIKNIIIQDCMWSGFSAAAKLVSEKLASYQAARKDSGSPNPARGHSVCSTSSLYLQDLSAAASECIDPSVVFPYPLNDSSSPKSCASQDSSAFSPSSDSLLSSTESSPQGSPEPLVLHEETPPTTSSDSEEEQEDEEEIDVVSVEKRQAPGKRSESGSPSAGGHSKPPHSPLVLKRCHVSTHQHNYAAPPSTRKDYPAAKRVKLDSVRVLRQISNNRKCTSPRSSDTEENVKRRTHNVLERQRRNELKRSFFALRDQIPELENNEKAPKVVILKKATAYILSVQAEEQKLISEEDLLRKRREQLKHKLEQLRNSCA
Summary of the method: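 HepG2, transient MRTU transfection (cis promoters, endogenous TFs); 24 h dosing; TriZol RNA → oligo(dT) RT → PCR → 6-FAM primer extension → HpaI cut → CE. Bidirectional fit vs DMSO.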

[9] = molecular target: human Peroxisome Proliferator-activated Receptor alpha (PPARa), PPARA (gene 5465) (UniProt Q07869); test: ATG_PPARa_TRANS: Attagene TRANS-FACTORIAL HepG2 Assay for human Peroxisome Proliferator-activated Receptor alpha (PPARa) (AID 2283001; active = hit-call score of the fitted dose curve at least 0.9, where 1 is the maximum;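 as to AC50: potency for gain of reporter signal over DMSO so agonist or activator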)
Sequence of human Peroxisome Proliferator-activated Receptor alpha (PPARa), PPARA (gene 5465) (Q07869 whole entry, looked up, the tested form may be a part): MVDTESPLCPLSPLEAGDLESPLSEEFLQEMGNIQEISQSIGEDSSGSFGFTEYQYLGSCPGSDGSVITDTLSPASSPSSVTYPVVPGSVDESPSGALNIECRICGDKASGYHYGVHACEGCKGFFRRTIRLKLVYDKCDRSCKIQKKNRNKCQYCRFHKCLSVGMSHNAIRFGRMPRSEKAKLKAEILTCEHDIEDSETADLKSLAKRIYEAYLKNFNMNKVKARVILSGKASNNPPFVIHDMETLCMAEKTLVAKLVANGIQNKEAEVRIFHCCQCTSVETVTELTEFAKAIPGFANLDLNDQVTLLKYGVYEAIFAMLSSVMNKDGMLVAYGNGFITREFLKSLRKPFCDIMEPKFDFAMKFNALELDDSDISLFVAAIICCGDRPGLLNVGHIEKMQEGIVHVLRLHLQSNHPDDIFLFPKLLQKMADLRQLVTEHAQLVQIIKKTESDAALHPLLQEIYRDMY
Summary of the method: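 Transfected HepG2 cells treated with test chemical for 24 h. RNA isolated, reverse-transcribed with oligo(dT), PCR-amplified, FAM-labelled and HpaI-digested. Fragments sized by capillary electrophoresis; gain-of-signal fit relative to DMSO.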

[10] = molecular target: Nuclear receptor subfamily 1 group I member 2 (Homo sapiens) (UniProt O75469); test: ATG_PXR_TRANS: Attagene TRANS-FACTORIAL HepG2 Assay for human Pregnane X Receptor (PXR) (AID 2283008; active = hit-call score of the fitted dose curve at least 0.9, where 1 is the maximum)
Sequence of Nuclear receptor subfamily 1 group I member 2 (Homo sapiens) (O75469 whole entry, looked up, the tested form may be a part): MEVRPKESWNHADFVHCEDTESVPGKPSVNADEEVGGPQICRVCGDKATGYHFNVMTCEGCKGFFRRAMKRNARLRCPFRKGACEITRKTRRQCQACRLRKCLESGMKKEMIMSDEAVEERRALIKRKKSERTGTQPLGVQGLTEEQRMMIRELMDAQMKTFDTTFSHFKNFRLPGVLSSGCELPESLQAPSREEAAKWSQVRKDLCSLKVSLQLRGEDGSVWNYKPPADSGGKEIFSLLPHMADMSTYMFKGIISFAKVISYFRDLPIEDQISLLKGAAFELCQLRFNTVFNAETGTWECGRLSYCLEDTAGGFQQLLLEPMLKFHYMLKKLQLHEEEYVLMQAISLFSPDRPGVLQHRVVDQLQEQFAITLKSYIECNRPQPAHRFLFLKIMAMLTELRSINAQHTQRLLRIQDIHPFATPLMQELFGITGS
Summary of the method: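 Multiplexed TRANS reporter panel in HepG2; this component tracks PXR-Gal4-driven reporter mRNA after 24 h dosing, measured by RT-PCR with capillary electrophoresis fluorescence, fitted against DMSO.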

[11] = molecular target: Retinoic acid receptor RXR-alpha (Homo sapiens) (UniProt P19793); test: ATG_RXRa_TRANS: Attagene TRANS-FACTORIAL HepG2 Assay for human Retinoid X Receptor alpha (RXRa) (AID 2283012; active = hit-call score of the fitted dose curve at least 0.9, where 1 is the maximum)
Sequence of Retinoic acid receptor RXR-alpha (Homo sapiens) (P19793 whole entry, looked up, the tested form may be a part): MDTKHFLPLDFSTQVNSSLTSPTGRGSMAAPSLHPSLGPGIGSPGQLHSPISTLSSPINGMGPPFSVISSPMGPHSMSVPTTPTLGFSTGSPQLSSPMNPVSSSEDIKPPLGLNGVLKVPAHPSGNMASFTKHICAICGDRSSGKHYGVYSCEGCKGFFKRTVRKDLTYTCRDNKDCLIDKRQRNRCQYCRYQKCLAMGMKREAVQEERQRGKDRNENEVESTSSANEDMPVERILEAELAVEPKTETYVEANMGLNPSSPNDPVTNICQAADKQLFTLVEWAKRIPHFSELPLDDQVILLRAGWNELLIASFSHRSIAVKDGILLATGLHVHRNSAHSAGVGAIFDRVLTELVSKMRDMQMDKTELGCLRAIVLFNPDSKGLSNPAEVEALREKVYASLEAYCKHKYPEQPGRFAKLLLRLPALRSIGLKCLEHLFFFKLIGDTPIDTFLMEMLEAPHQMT
Summary of the method: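 Read-out: fluorescent reporter-transcript fragments quantified by capillary electrophoresis after RT-PCR. Transiently transfected HepG2 cells carrying GAL4-UAS reporters and NR-GAL4 chimeras were exposed to chemical for 24 h; activity scored as increase over DMSO.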

[12] = molecular target: human Retinoid X Receptor beta (RXRb), RXRB (gene 6257) (UniProt P28702); test: ATG_RXRb_TRANS: Attagene TRANS-FACTORIAL HepG2 Assay for human Retinoid X Receptor beta (RXRb) (AID 2283013; active = hit-call score of the fitted dose curve at least 0.9, where 1 is the maximum)
Sequence of human Retinoid X Receptor beta (RXRb), RXRB (gene 6257) (P28702 whole entry, looked up, the tested form may be a part): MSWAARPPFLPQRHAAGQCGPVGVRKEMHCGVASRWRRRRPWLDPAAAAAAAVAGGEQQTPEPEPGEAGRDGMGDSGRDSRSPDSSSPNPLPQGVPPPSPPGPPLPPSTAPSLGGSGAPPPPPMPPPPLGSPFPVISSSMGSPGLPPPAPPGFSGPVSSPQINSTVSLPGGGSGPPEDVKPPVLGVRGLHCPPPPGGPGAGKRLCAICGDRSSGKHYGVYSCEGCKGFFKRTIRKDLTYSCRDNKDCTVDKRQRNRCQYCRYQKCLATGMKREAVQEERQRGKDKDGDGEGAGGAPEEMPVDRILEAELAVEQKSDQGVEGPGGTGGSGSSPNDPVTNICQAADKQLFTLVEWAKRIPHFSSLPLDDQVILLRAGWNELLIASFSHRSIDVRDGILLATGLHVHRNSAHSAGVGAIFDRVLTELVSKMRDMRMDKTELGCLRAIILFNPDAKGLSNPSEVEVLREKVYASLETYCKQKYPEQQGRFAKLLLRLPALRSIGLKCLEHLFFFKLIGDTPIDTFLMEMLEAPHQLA
Summary of the method: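 Read-out: reporter mRNA induction via RT-PCR plus capillary electrophoresis fluorescence, analysed as signal increase relative to DMSO. Cells were human HepG2, transiently transfected with GAL4-UAS reporter constructs and chimeric receptor-Gal4 fusions, dosed for 24 h.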

[13] = TOX21_p53_BLA_p5_viability: Viability Assessment in the Tox21 HCT-116 p53 Agonism Beta-lactamase Assay, Phase 5 (AID 2283600; active = hit-call score of the fitted dose curve at least 0.9, where 1 is the maximum)
Summary of the method: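 Workflow: seed 4000 cells per well, wait 5 h, add compounds (DMSO, 217-fold dilution), incubate 16 h, load CCF4-AM 2 h, add CellTiter-Glo, read luminescence after 30 min.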

[14] = ATG_GRE_CIS: Attagene CIS-FACTORIAL HepG2 Assay for human Glucocorticoid Response Elements (GRE) (AID 2282947); details: HepG2 GRE cis-reporter, Attagene multiplex mRNA; actives raise or lower the signal
Summary of the method: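 Multiplexed cis-reporter mRNA induction, HepG2, 24 h post-dose. RT-PCR, FAM-labelled, HpaI-digested amplicons by CE. Bidirectional fit vs DMSO.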

[15] = ATG_PXRE_CIS: Attagene CIS-FACTORIAL HepG2 Assay for human Pregnane X Receptor Element (PXRE) (AID 2282957); details: HepG2 Attagene CIS-FACTORIAL PXRE reporter, mRNA; actives raise or lower the signal
Summary of the method: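 Using HepG2 transfected with multiple reporter transcription units, endogenous factor-driven transcription was scored as reporter mRNA after 24 h exposure.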

[16] = molecular target: X-box-binding protein 1 (Homo sapiens) (UniProt P17861); test: ATG_Xbp1_CIS: Attagene CIS-FACTORIAL HepG2 Assay for human X-box Binding Protein 1 (XBP1) (AID 2282972); details: HepG2 XBP1 cis-element reporter, Attagene multiplex; actives raise or lower the signal
Sequence of X-box-binding protein 1 (Homo sapiens) (P17861 whole entry, looked up): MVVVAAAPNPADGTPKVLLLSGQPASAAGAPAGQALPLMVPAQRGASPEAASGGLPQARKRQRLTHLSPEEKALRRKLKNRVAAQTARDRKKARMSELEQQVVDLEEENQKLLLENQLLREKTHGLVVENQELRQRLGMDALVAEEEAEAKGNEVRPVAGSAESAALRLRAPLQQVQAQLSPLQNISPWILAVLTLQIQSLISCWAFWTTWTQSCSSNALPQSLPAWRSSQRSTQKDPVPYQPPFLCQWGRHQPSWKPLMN
Summary of the method: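 Changes in reporter transcript abundance, read by RT-PCR and capillary electrophoresis, reflect endogenous transcription factor activity. Transfected HepG2 cells received compound for 24 hours; DMSO defined baseline for bidirectional analysis.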

[17] = ATG_M_06_TRANS: Attagene TRANS-FACTORIAL HepG2 Assay for M06 Transcription Factor (Internal Marker) (AID 2282983; active = hit-call score of the fitted dose curve at least 0.9, where 1 is the maximum;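 also: reporter transcript level by RT-PCR then capillary electrophoresis fluorescence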); details: HepG2 Attagene TRANS M06 internal marker reporter
Summary of the method: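 Background control endpoint: reporter mRNA from transiently transfected HepG2 after 24 h dosing, detected by RT-PCR with capillary electrophoresis fluorescence. Analysed for gain versus DMSO.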

[18] = ATG_GLI_CIS: Attagene CIS-FACTORIAL HepG2 Assay for human Zinc Finger Protein GLI1 (AID 2282945); details: HepG2, Attagene cis-factorial reporter mRNA, GLI element; actives raise or lower the signal
Summary of the method: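 Bidirectional curve fits relative to DMSO, using reporter mRNA levels from RT-PCR plus capillary electrophoresis. Cells were HepG2 transiently carrying cis-regulated reporter constructs, harvested 24 h after dosing.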

[19] = ATG_TCF_b_cat_CIS: Attagene CIS-FACTORIAL HepG2 Assay for human T-Cell-Factor with beta-catenin (TCF/b-cat) (AID 2282965); details: HepG2 TCF/beta-catenin cis-reporter transcription, actives raise or lower the signal
Summary of the method: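 Endogenous transcription factor activity is captured through cis-promoter reporter constructs transiently introduced into human HepG2 liver cells. Induced reporter mRNA is measured after 24 h and fitted bidirectionally relative to DMSO.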

[20] = ATG_DR4_LXR_CIS: Attagene CIS-FACTORIAL HepG2 Assay for human Liver X Receptor (LXR), DR4 submotif (AID 2282929); details: HepG2 Attagene DR4 cis-reporter, mRNA transcription; actives raise or lower the signal
Summary of the method: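 DR4 cis-reporter in HepG2, 24 h exposure. Detection: RT-PCR, 6-FAM labelling, CE fragment analysis. Endpoint fitted bidirectionally, DMSO = baseline.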

Measured: AC50

CN(C)C(=O)C(c1ccccc1)c1ccccc1
inactive: [1] | [2] | [3] | [4] | [5] | [6] | [7] | [8] | [9] | [11] | [12] | [13]
active: [10] 4.18 µM

O=C(O)COc1ccccc1
inactive: [1] | [14] | [2] | [15] | [3] | [16] | [17] | [8] | [9] | [10] | [11] | [13]

BrCBr
inactive: [1] | [18] | [14] | [2] | [3] | [19] | [16] | [5] | [6] | [7] | [8] | [13]

COc1cc(OC)nc(Oc2cccc(Oc3nc(OC)cc(OC)n3)c2C(=O)O)n1
active: [15] 56 µM
inactive: [18] | [2] | [3] | [4] | [5] | [6] | [7] | [9] | [10] | [12] | [13]

O=C1C=CC(=O)C=C1
inactive: [2] | [4] | [19] | [17] | [7] | [8] | [9] | [10] | [11] | [13]
active: [1] 2.15 µM | [15] 26.4 µM

Nc1ccccc1
inactive: [20] | [18] | [14] | [15] | [3] | [19] | [16] | [6] | [17] | [8] | [9] | [11]

C=C(Cl)Cl
active: [15] 50.8 µM
inactive: [18] | [14] | [2] | [3] | [4] | [19] | [16] | [6] | [17] | [7] | [10] | [13]

Oc1ccc(Cl)cc1
active: [15] 27.9 µM
inactive: [18] | [2] | [3] | [19] | [17] | [8] | [11] | [13]

SCc1ccco1
active: [15] 27.7 µM | [9] 33 µM
inactive: [18] | [14] | [2] | [3] | [4] | [16] | [5] | [17] | [7] | [8] | [10] | [12]

O=P1(NCCCl)OCCCN1CCCl (stereo unspecified)
inactive: [18] | [14] | [2] | [4] | [19] | [16] | [5] | [8] | [9] | [10]

CCC(Br)(CC)C(=O)NC(N)=O
inactive: [1] | [2] | [3] | [4] | [19] | [16] | [17] | [8] | [10] | [11] | [12]
active: [15] 48.5 µM
